From PubChem BioAssay (NCI)
The panel holds about 83,000 compounds, 20% with a hit somewhere; the sample as a whole holds those more often.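 Compound tested at a single concentration for 48 hours in 96-well plates; a percent growth value below 10 was scored as active.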 Values without a mark were called inactive. The source made the active and inactive calls.

What was measured:
Test in all cases: NCI-60 one-dose screen, 48 h (100 = growth as untreated, 0 = no growth, -100 = all killed)
Conditions in all cases: 10 µM unless noted
[1] = system: SK-MEL-2 melanoma
[2] = system: EKVX NSCLC
[3] = system: SN12C renal
[4] = system: UO-31 renal
[5] = system: TK-10 renal
[6] = system: A498 renal
[7] = system: CCRF-CEM leukemia
[8] = system: MOLT-4 leukemia
[9] = system: ACHN renal
[10] = system: CAKI-1 renal

Row | Structure (SMILES) | growth [1] | growth [2] | growth [3] | growth [4] | growth [5] | growth [6] | growth [7] | growth [8] | growth [9] | growth [10]
1 | O=C(Cn1cc(CSc2nc3ccccc3o2)nn1)Nc1ccc([N+](=O)[O-])cc1 | 106% | 104% | 102% | 78.8% | 104% | 101% | 105% | 94.1% |  | 
2 | COc1ccc(/C=N\NC(=O)c2ccc3nc(-c4ccc(Cl)cc4)[nH]c3c2)cc1 | 64.1% | 29.4% | 6.24% (active) | 81.9% |  | 66.6% | 65.3% | 68.2% | 21.9% | 60.5%
3 | O=C1NC(=O)C(=Cc2cc(-c3ccc(Cl)cc3)n(-c3ccccc3)n2)C(=O)N1 | 106% | 91.6% | 92.5% | 86.6% |  | 93.5% | 92.7% | 92.4% | 95.2% | 92.8%
4 | Cc1ccc(OCCOCCOCCOCCOc2ccc(C)n(O)c2=S)c(=S)n1O | 12.1% | 17.3% | 13.1% | -1.11% (active) |  | 29.6% | 1.1% (active) | 6.72% (active) | 12.7% | 
5 | CN(C)c1ccc(Cc2cc(-c3ccccc3)nn(C/C(=N/O)c3ccccc3)c2=O)cc1 | 67.9% | 49.5% | 17.9% | 36.1% |  | -3.2% (active) | 46.6% | 35.1% | 52.8% | 53.6%
6 | CS(=O)(=O)Nc1cc(-c2ccc3ncnc(Nc4cccc(Cl)c4)c3c2)cnc1Cl | -40.6% (active) | -23.9% (active) | 16.2% | -2.12% (active) |  | -58.1% (active) | 14.7% | -16% (active) | 11.8% | 2.5% (active)
7 | COc1cc(OC)cc(C(=O)Nc2cnc(Nc3ccc(N4CCOCC4)nc3)nc2Oc2ccc(C(F)(F)F)cc2)c1 | 94.6% | 90.2% | 43.6% | 58.1% |  | 77.7% | 86% | 80.7% | 66.4% | 59.7%
8 | O=C1NCCN1/N=C/c1c(Cl)n(Cc2ccc(Cl)cc2)c2ccccc12 | 91.7% | 88.9% | 85.8% | 72.4% |  | -85.5% (active) | 89% | 65.6% | 94.4% | -18.9% (active)
9 | O=C(COc1ccc(/C=C2\Oc3ccccc3C2=O)cc1)Nc1nccs1 | 93.6% | 84% | 90.3% | -39.8% (active) |  | 116% | 0% (active) | 42.3% | 107% | 68.9%
10 | CN1CCN(CC(=O)N(C)c2ccc(N=C(c3ccccc3)c3c(O)[nH]c4ccc([N+](=O)[O-])cc34)cc2)CC1 | 52.7% | 94.2% | 56.8% | 28.8% |  | 66.7% | 15.1% | 15.7% | 54% | 47.1%
11 | COC(=O)c1cc(-c2ccc(OC)c(OC)c2)[nH]c1N/N=C/c1c(Cl)cccc1Cl | 53.6% | 39.9% | 59.1% | 52.4% |  | 27.6% | 19.7% | 39.4% | 54.4% | 6.72% (active)
12 | COc1cc(NC(=O)c2cncnc2Nc2ccc3c(ccn3Cc3cccc(F)c3)c2)cc(OC)c1 | 66.7% | 85.3% | 67.4% | 37.9% |  | 24.3% | 26.4% |  | 54% | 34.8%
13 | CCN1C(=O)N(CC)C2C1NC(=S)N2/N=C/C=C/c1ccccc1 (centres undefined) | 10.6% | 27.8% | 26.2% | 40.7% |  | -6.35% (active) | 2.75% (active) | 8.08% (active) | 22.8% | 27.2%
14 | Oc1ccc(C(c2ccc(O)cc2)c2ccc(Cl)cn2)cc1 | 72.7% | 15.8% | 6.15% (active) | 64.8% |  | -1.72% (active) | 70.2% |  | 15.7% | 73.5%
15 | CO[C@H]1/C=C/O[C@@]2(C)Oc3c(C)c(O)c4c(O)c(c5c(nc6cc(C)ccn65)c4c3C2=O)NC(=O)/C(C)=C\C=C\[C@H](C)[C@H](O)[C@@H](C)C(O)[C@@H](C)[C@H](OC(C)=O)[C@@H]1C (some centres undefined) | 93.1% | 101% | 98.6% | 76.3% | 102% | 134% | 101% | 89.8% |  | 
16 | Cc1cc(=O)oc2cc(Oc3nc(-c4ccccc4)cn4c(-c5ccccc5)cnc34)ccc12 | 51.9% | 66.8% | 67.6% | 40.8% |  | 9.88% (active) | 77.6% | 58.5% | 48.6% | 85.2%
17 | Nc1ccc(Cl)c2c(=O)c3ccccc3[nH]c12 | 81.2% | 75.2% | 89.2% | 65.1% |  | 69.3% | 100% | 74.1% | 80.8% | 77.7%
18 | N#Cc1c(-c2ccc(F)cc2)cc(-c2cccc(Cl)c2)[nH]c1=O | 78.6% | 66.9% | 60.3% | 54.3% |  | 80.4% | 71.9% | 88.3% | 49.4% | 52.1%
19 | CN1CCN(Cc2ccc(NC(=O)c3cncc(C#Cc4c(N)ncc5cc(F)ccc45)c3)cc2C(F)(F)F)CC1 | -2.97% (active) | 69.6% | 41.7% | 14.6% |  | 73.6% | -13.6% (active) | -59.6% (active) | 40.4% | 

Row | Structure (SMILES) | growth [1] | growth [2] | growth [3] | growth [4] | growth [5] | growth [6] | growth [7] | growth [8] | growth [9] | growth [10]
20 | Cn1ccnc1C(=O)/C=C/c1ccc(CC(=O)Nc2cc(F)c(F)c(F)c2)cc1 | 99.6% | 32.3% | 13.2% | 31.7% |  | 65% | 8.15% (active) | 6.4% (active) | 45.9% | 31.4%
21 | Cc1[nH]c(C2CC(c3ccc(C(F)(F)F)c(F)c3)=NN2C)c(C)c1C(=O)NCC(F)(F)F (centres undefined) | 107% | 87.7% | 93.1% | 72% |  | 30.8% | 93.6% | 72.9% | 99.3% | 81.1%
22 | O=c1[nH]c(CN2CCN(c3ccccc3)CC2)nc2c(Br)cc(Br)cc12 | 91.2% | 96.3% | 110% | 77.8% |  | 121% | 88.9% | 89.6% |  | 99.7%
23 | CCNc1nc(-c2ccc(Cl)c(OC)c2)c(-c2ccnc(NCCNS(=O)(=O)c3ccc(Cl)cc3)n2)s1 | -30% (active) | 34.9% | 36.1% | 40.8% |  | 18.6% | 21.4% | 11.2% | 33.7% | 30.4%
24 | C#CCOC(=O)C(N)CSSCC(N)C(=O)O (centres undefined) | 89.2% | 102% | 105% | 83.5% |  | 116% | 99.4% | 102% | 91.7% | 90.7%
25 | CN(C)CCOc1nc2c3cc([N+](=O)[O-])ccc3nn2c2ccccc12 | 91.6% | 67.3% | 14% | 23.4% |  | 31.6% | 11.7% | 2.34% (active) | -51.3% (active) | 23.6%
26 | Cc1ccc(-c2nn(CC(=O)N3CCOCC3)c(N)c2C#N)cc1 | 103% | 102% | 102% | 84.7% |  | 91.3% | 101% | 103% | 101% | 87.3%
27 | C#CC(F)(F)[C@]1(O)CCC2C3CCC4=CC(=O)CCC4=C3[C@@H](c3ccc(N(C)C)cc3)C[C@@]21C (some centres undefined) | 91.8% | 90.4% | 104% | 76.3% |  | 87.9% | 56.7% | 75.4% | 99.4% | 86.4%
28 | C=CN(C(=O)N1CCN(c2cc3c(cc2F)c(=O)c(C(=O)O)cn3C2CC2)CC1)c1nc(-c2ccc(C)cc2)cs1 | 35.2% | 24.2% | 8.99% (active) | 13.4% |  | -4.05% (active) | 4.64% (active) | 13.9% | 27.7% | 20.9%
29 | CCCc1cc(CCC)n2nc(N)nc2n1 | 128% | 115% | 101% | 129% |  | 96% | 93.1% | 94.8% | 101% | 95.3%
30 | C#C[C@]1(O)CC[C@H]2[C@@H]3CC=C4c5sc(-c6cccc(C)c6)nc5CC[C@]4(C)[C@H]3CC[C@@]21C | 86.9% | 68% | 71.3% | 34.1% |  | 94.9% | 49.6% | 44.2% | 63.7% | 27.2%
31 | O=C(Nc1ccccc1)Nc1ccccc1CNc1nc(Nc2ccc(OCCN3CCCC3)cc2)ncc1Cl | 49.9% | 85.8% | 57.8% | 39.6% |  | 31.5% | 20.4% | 37.9% | 18.2% | 62.7%
32 | CCN1C(=O)N(CC)C2C1NN=c1s/c(=C\c3ccccc3)c(=O)n12 (centres undefined) | 42.5% | 47.1% | 26.5% | 37.9% |  | 9.75% (active) | 6.04% (active) | 10.9% | 30.2% | 27.1%
33 | Nc1nc(=O)n([C@H]2CC=C(CO)O2)cc1F | 102% | 110% | 96.8% | 91.5% |  | 75.8% | 103% | 90.5% | 110% | 94.6%
34 | COc1cc(-c2ccc(-c3ccc(C(=N)N)s3)s2)cc(OC)c1OC | 70% | 74.4% | 60% | 67.1% |  | 84.5% | -7.27% (active) | 4.68% (active) | 2.6% (active) | 41.7%
35 | Cc1nc2c(c(-c3ccccc3)n1)Cc1c(ccc3ccccc13)O2 | 112% | 128% | 102% | 69.8% |  | 79.1% | 96.5% | 97% | 90.8% | 
36 | CN1/C(=C/C=C/c2n(Cc3ccc4ccccc4c3)c(Cl)c(Cl)[n+]2Cc2ccc3ccccc3c2)Oc2ccccc21 |  | -91.7% (active) | -92.9% (active) | -93.1% (active) | -90.5% (active) | -77.9% (active) | -52.7% (active) | 91.1% | -96.6% (active) | -94.1% (active)
37 | Cc1cc2nc(C(Cl)Cl)nc(-c3ccccc3)n2n1 |  | 61% | 85.6% | 75.1% | 59.2% | 20.8% | 79.1% | 53.1% | 11.6% | 35%
38 | COc1cc2c(cc1-c1c(C)noc1C)ncc1nc(C3CCOCC3)n(C3CCC(OC(F)F)CC3)c12 (centres undefined) |  | 60.9% | 79.8% | 14.5% | 21.4% | 41.7% | 58.9% | 68.6% | 54.2% | 42.6%
